# ChEMBL document CHEMBL4513216, “Probing the Open Global Health Chemical Diversity Library for Multistage-Active Starting Points for Next-Generation Antimalarials” (ACS Infect Dis, 2020)
# The whole screen tested about 69,000 compounds, of which about 8,600 (12%) showed an effect of 50% or more. The sample holds strong results, similar compounds and a random draw of the others, so the mix is not that of the screen.
# System: Plasmodium berghei
# Assay: Screen against P. berghei liver stage (PbLuc), transformed with Luciferase, at 10uM
# Format: functional, HepG2
# Conditions: tested at 10 uM
row,SMILES,INHIBITION [%]
1,Cc1nc2c(c(NCc3ccc(-c4ccccn4)s3)n1)CCNCC2,32.2
2,Cc1nc(C(=O)N2CCCC(c3nc(C(C)C)cs3)C2)c[nH]1 (stereo not given),8.12
3,CC(C)NC(=O)N1CC[C@@H]2[C@@H]1CC(=O)N2Cc1cccnc1,6.27
4,Cc1cccc(-c2nc(C)nn2CC(=O)NC(C)C)c1,22.3
5,Cc1nc(COC[C@@H]2CC[C@H]3[C@H](CCN3S(C)(=O)=O)O2)cs1,25
6,Cc1csc(C2(NCC(O)COC(C)C)CCCC2)n1 (stereo not given),9.41
7,CN1CCC(c2nnc3n2CCN(S(=O)(=O)c2ccccc2Cl)C3)CC1,10.75
8,CN(C)c1cccc(CNC(=O)Nc2ccc3[nH]nnc3c2)n1,-4.13
9,Cc1noc(C)c1C(=O)Nc1ccc2ncn(CC(C)C)c(=O)c2c1,29.9
10,COCCC(=O)N1CCC(c2cc3ncc(C)nc3[nH]2)CC1,15.9
11,O=C(O)C1(n2cccn2)CCN(Cc2nc(-c3ccccc3)no2)CC1,35.9
12,C[C@@H]1CN(C(=O)NC2CC2)C[C@]12CCN(c1ccsc1)C2=O,17.1
13,OCCN1CCC(F)(F)C2(CCN(c3cccnc3)C2)C1 (stereo not given),60.2
14,COc1ccc(CN(C(=O)C2CCOCC2)c2ccncc2)cc1,1.7
15,COc1ccc(CNC(=O)CCc2nnc3ccccn3c2=O)cc1,25.3
16,Cc1cnn(CC2CCCCN2C(=O)c2c(C)noc2C)c1 (stereo not given),11.4
17,COc1ccc(C)cc1NC(=O)Nc1cnc(O)nc1O,0.29
18,Cc1nn(C)c2cn(CC(=O)NC3CCSCC3)nc12,19.8
19,Cc1nnc2n1CCN(c1nc3ccccc3o1)C2,2.97
20,Cc1nn(C)c(N(C)C)c1CNCCCN(C(C)C)S(C)(=O)=O,6.15
21,Cc1ccc2nc(-c3nc4c([nH]3)CC(C)(C)CNC4=O)cn2c1,16.9
22,Cc1cc(C)nc(C2CCCN2C(=O)c2cnco2)n1 (stereo not given),12.8

row,SMILES,INHIBITION [%]
1,CCc1nc(CNc2ccc(C(=O)N3CCSCC3)cc2C)no1,15.5
2,Cc1cc(C)n(CC2CCCCN2C(=O)c2ccc3c(c2)COC3)n1 (stereo not given),56.4
3,CCS(=O)(=O)NCC(=O)Nc1cc(CC(C)(C)C)n[nH]1,-10.7
4,CCn1cc(NC(=O)NCc2ccc(CO)c(F)c2)cn1,-59.4
5,CCOCC(=O)NCCc1nc(C)cc(C(F)(F)F)n1,20.4
6,Cc1cc(C)n(CC(=O)N2Cc3cnc(C(C)(C)C)nc3C2)n1,51.3
7,O=C(NCC1CCOC1)c1csc(-c2ccccc2)n1 (stereo not given),-10.6
8,COC(=O)NCC(=O)N1CCc2cc(Cl)cc(Cl)c2C1,-10.9
9,COCC1CN(Cc2ccncc2)Cc2nn(C)cc21 (stereo not given),-5.05
10,NC(=O)C1(CCCc2ccccn2)CCCN(c2ncccn2)C1 (stereo not given),-6.3
11,CC(c1nncn1C)n1cc(-c2cc(CN3CCCC3)cs2)nn1 (stereo not given),57.2
12,Cc1ccc(C(=O)NC(CN2CCCC2=O)c2ccccc2)cn1 (stereo not given),15.3
13,CC(C)Nc1nc(O)cc(C(C)n2ncc3ccccc3c2=O)n1 (stereo not given),29.9
14,O=C(NCC1(COc2cnccn2)C[C@@H](O)[C@@H](O)C1)C1CCCC1 (stereo not given in full),-15.7
15,CCc1ncncc1C(=O)N1CCN(Cc2ccsc2)CC1,31.9
16,CCOc1c(F)cccc1C(=O)N(c1cccnc1)C(C)C,55.1
17,CCn1nc(C)c2c1cnn2CCNS(=O)(=O)CC,30
18,CN(C)CCNC(=O)c1sc2ccccc2c1C1CCC(CN)CC1 (stereo not given),-77.3
19,COc1cccc(CNCCc2cccc(C(N)=O)c2)c1,-0.758
20,Cc1noc([C@H]2C[C@H]3CN(C(=O)C4CCOCC4)CC[C@@H]3O2)n1,59
21,NC(=O)C1CCN(C(=O)c2ccn(-c3ccc(F)cc3)n2)CC1,-66.9
22,CC(=O)c1cccc(NC(=O)CN2CCCC(C3OCCO3)C2)c1 (stereo not given),53.4

row,SMILES,INHIBITION [%]
1,Cc1nccn1-c1ccc(NS(=O)(=O)c2cnn(C)c2)cn1,4.95
2,CCOCCN1CCC(c2cnccn2)CC1,32.7
3,COCCN1CC[C@@H]2CN(Cc3nccn3C)C[C@@H]2C1,28.7
4,CCn1nc(C)c2nc(C(C)C)nc(NCCCO)c21,-9.48
5,COC(=O)c1ccc(C(=O)N2CCC(c3nnc(C)s3)CC2)cc1,20.4
6,Cn1cc(-c2ncc(C(=O)NCCCn3ccccc3=O)s2)cn1,44.9
7,Cc1cc(C)n(CC2CN(CC(=O)Nc3cccnc3)CCO2)n1 (stereo not given),-14.3
8,CC(=O)N1[C@H](CN(C)C)C[C@@H]2CN(c3ncc(F)cn3)CC[C@@H]21,-0.804
9,CC(C)c1nc(C2CCCN(C(=O)c3nccn4ccnc34)C2)no1 (stereo not given),9.64
10,Cn1c2ncccc2c(=O)n1CC(=O)Nc1ccc(F)c(F)c1,41.8
11,CN(C)c1ccc(C(=O)NCc2csc(Br)c2)cn1,1.75
12,Cc1nn(C)c(C)c1-c1ccc(=O)n(C(C)C(=O)NC2CCCCC2)n1 (stereo not given),47.6
13,CC(C)NC(=O)CC1CC2(CCN(CC3CC3)CC2)Oc2ccccc21 (stereo not given),-2.35
14,Cc1nc(CSCCC(=O)Nc2cccc(N3CCNC3=O)c2)cs1,-24.6
15,CCc1nc(CCNC(=O)C2CC2)sc1C,2.69
16,CC(NCc1cccc(C#N)c1)c1ccccn1 (stereo not given),-21
17,Cn1cnc2c1C(COCC1CC1)CN(c1ncccn1)C2 (stereo not given),-32
18,Cc1nc(CN2CCCCC2Cn2cncn2)nc2ccccc12 (stereo not given),51.3
19,CCn1nnc2c1C(COCCN(C)C)CN(c1nncs1)C2 (stereo not given),57.1
20,COc1ccc2c(ccn2CCC(=O)Nc2n[nH]c(CC(C)C)n2)c1,46.7
21,Cc1n[nH]c(C)c1NC(=O)NCc1ccccn1,8.59
